{"source": "PubChem BioAssay (NCATS)", "key": {"[1]": {"target": "Peroxisome proliferator-activated receptor alpha (Homo sapiens) (UniProt Q07869)", "sequence (Q07869 whole entry, looked up)": "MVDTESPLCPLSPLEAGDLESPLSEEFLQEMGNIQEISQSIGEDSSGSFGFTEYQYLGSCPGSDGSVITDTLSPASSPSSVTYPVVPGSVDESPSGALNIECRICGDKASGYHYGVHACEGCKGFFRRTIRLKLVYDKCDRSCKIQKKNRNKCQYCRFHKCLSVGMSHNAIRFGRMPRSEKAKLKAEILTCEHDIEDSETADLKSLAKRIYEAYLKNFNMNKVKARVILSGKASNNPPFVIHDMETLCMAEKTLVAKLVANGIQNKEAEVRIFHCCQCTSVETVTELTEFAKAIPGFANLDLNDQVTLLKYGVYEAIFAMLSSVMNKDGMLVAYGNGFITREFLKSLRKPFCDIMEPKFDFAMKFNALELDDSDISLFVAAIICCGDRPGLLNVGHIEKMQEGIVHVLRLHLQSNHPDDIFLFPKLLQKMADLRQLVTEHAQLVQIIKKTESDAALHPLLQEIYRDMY", "test": "qHTS assay for small molecule agonists of the peroxisome proliferator-activated receptor alpha (PPARalpha) signaling pathway (AID 651778; active = well fitted curve in the direction sought with a large enough effect; an effect the other way counts as inactive or inconclusive; note: % of control where 0% means no effect)", "details": "PathHunter PPARalpha complementation, chemiluminescence, 6 h; stronger effect = higher value", "in_short": "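Chemiluminescence from complemented enzyme reported PPARalpha activation in cells after 6 hr of compound treatment at 37 C. The detection reagent was incubated for 60 min at room temperature, and compounds were scored as agonists.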"}, "[2]": {"test": "qHTS assay for small molecule agonists of the antioxidant response element (ARE) signaling pathway measured by Nrf2-dependant transcriptional activity (AID 720636; active = well fitted curve in the direction sought with a large enough effect in the repeat runs; an effect the other way counts as inactive or inconclusive; note: % of control where 0% means no effect)", "details": "ARE-luc HepG2, Nrf2 luciferase reporter, 16 h; series mostly up to 92.4 µM", "in_short": "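Quantitative HTS format in HepG2 cells stably expressing an ARE-luciferase reporter; 16 hr compound treatment at 37 C, luciferase signal detected with ONE-Glo.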"}, "[3]": {"test": "qHTS assay for small molecule agonists of the antioxidant response element (ARE) signaling pathway measured by Nrf2-dependant transcriptional activity - cell viability counter screen (AID 720653; active = well fitted curve in the direction sought with a large enough effect in the repeat runs; an effect the other way counts as inactive or inconclusive; note: potency is the fitted concentration of half-maximal effect)", "details": "ARE-bla HepG2 viability, CellTiter-Glo ATP luminescence, 16 h; max response: stronger effect = lower value", "in_short": "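Cytotoxicity counter screen: intracellular ATP quantified by CellTiter-Glo luminescence in the same ARE-bla HepG2 plates, after 16 h compound exposure and a 2 h beta-lactamase substrate step.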"}, "[4]": {"test": "qHTS Assay for Identifying Gametocytocidal Compounds (AID 743244; active = well fitted curve in the direction sought with a large enough effect; an effect the other way counts as inactive or inconclusive;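 note: % is set by controls: 0 for no effect and ±100 for the full control effect; actives lower the fluorescent signal which means gametocytes are killed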)", "details": "P. falciparum 3D7 stage III-V gametocytes, alamarBlue, 72 h; max response: stronger effect = lower value", "in_short": "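In this qHTS viability screen, late-stage 3D7 gametocytes are incubated with compound for 72 h, then with alamarBlue for 24 h; reduced resorufin fluorescence marks killing.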"}, "[5]": {"test": "qHTS assay for cell viability of HEK293 cells (AID 743288; active = well fitted curve in the direction sought with a large enough effect; an effect the other way counts as inactive or inconclusive; note: potency is the fitted concentration of half-maximal effect; nearly all actives have a fitted effect of over 50% in size)", "details": "ATP luminescence (CellTiter-Glo), 18 h; max response: stronger effect = lower value", "in_short": "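HEK293 parental, 2,000 cells/well; ≥5 h pre-incubation 37 C; pintool compound addition; 18 h, 37 C; CellTiter-Glo 30 min RT; luminescence read.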"}, "[6]": {"test": "qHTS profiling for inhibitors of Plasmodium falciparum (DD2) proliferation (AID 743323)", "details": "lower = more inhibition; at 28.7 µM (top of the series) unless noted", "in_short": "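Parasite DNA quantified by SYBR Green fluorescence (ex 485, em 535 nm) after saponin/Triton lysis and overnight dark incubation. Cultures: 0.3% parasitemia, 2.5% hematocrit, 72 h, 37 C; data scaled between DMSO and 0.29 uM artemisinin.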"}, "[7]": {"test": "qHTS profiling for inhibitors of Plasmodium falciparum (HB3) proliferation (AID 743324; active = well fitted curve in the direction sought with a large enough effect; an effect the other way counts as inactive or inconclusive)", "details": "Plasmodium falciparum HB3 blood-stage proliferation; at 28.7 µM (top of the series) unless noted", "in_short": "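P. falciparum HB3 grown in erythrocytes (0.3% parasitemia, 2.5% hematocrit final) with compound for 72 h at 37 C, 5% CO2. Parasite DNA detected by SYBR Green after saponin/triton lysis overnight; normalized to 0.29 uM artemisinin and DMSO.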"}, "[8]": {"test": "qHTS profiling of the MIPE4 collection as inhibitors of Plasmodium falciparum (3D7) proliferation (AID 743344)", "details": "P. falciparum 3D7 in erythrocytes, SYBR Green DNA fluorescence, 72 h; at 28.5 µM (top of the series) unless noted", "in_short": "(§1)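 Erythrocytes infected with P. falciparum (0.3% parasitemia, 2.5% hematocrit) incubated with compounds 72 h at 37 C, 5% CO2. Lysis with saponin/Triton buffer containing SYBR Green I, overnight at room temperature in the dark; DNA fluorescence (485/535 nm) normalised to 0.29 uM artemisinin and DMSO.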"}, "[9]": {"test": "qHTS profiling of the MIPE4 collection as inhibitors of Plasmodium falciparum (DD2) proliferation (AID 743345)", "details": "P. falciparum Dd2 in erythrocytes, SYBR Green DNA, 72 h; at 28.5 µM (top of the series) unless noted", "in_short": "as §1"}, "[10]": {"test": "qHTS profiling of the MIPE4 collection as inhibitors of Plasmodium falciparum (DD2) proliferation (Rep 2) (AID 743346)", "details": "P. falciparum Dd2 in erythrocytes, SYBR Green DNA, 72 h; at 28.5 µM (top of the series) unless noted", "in_short": "as §1"}, "[11]": {"test": "qHTS profiling of the MIPE4 collection as inhibitors of Plasmodium falciparum (HB3) proliferation (AID 743347)", "details": "P. falciparum HB3 in erythrocytes, SYBR Green DNA, 72 h; at 28.5 µM (top of the series) unless noted", "in_short": "as §1"}, "[12]": {"test": "High-throughput drug toxicity screening in the BPDCN cell line Gen2.2 (AID 1224824)", "details": "Gen2.2 BPDCN cells; at 45.8 µM (top of the series) unless noted", "in_short": "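Seed 500 exponentially growing Gen2.2 cells/well; add compounds by pin tool; incubate 48 h, 37 °C, 5% CO2; add CellTiter-Glo, 15 min RT; read luminescence. % activity vs DMSO (100%) and bortezomib (0%).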"}, "[13]": {"target": "Tyrosine-protein kinase Yes (Homo sapiens) (UniProt P07947)", "sequence (P07947 whole entry, looked up)": "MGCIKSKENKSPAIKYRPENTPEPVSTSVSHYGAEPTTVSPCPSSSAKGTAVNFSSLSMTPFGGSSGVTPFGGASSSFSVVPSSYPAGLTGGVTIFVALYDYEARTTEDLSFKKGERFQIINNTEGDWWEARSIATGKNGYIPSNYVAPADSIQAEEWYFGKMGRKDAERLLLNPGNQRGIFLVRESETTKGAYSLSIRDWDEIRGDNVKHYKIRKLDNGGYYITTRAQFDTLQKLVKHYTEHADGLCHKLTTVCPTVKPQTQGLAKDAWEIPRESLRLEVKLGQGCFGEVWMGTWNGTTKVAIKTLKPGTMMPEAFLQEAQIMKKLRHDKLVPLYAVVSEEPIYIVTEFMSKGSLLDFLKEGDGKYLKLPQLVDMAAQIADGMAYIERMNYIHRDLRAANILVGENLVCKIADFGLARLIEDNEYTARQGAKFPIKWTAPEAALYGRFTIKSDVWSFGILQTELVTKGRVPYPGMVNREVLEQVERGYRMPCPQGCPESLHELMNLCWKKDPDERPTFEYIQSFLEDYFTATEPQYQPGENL", "test": "qHTS for small molecule inhibitors of Yes1 kinase: Primary Screen (AID 686947; active = well fitted curve in the direction sought with a large enough effect; an effect the other way counts as inactive or inconclusive)", "details": "Yes1 kinase biochemical qHTS inhibition; series mostly up to 76.9 µM", "in_short": "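Yes1 (4 nM) preincubated 20 min with compound, then 60 min room-temperature reaction with 0.1 mM ATP and 0.3 mg/mL poly(E4Y) in pH 7.5 Tris, 10 mM MgCl2. ADP measured by ADP-Glo luminescence, normalised to enzyme/no-enzyme controls.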"}, "[14]": {"test": "qHTS for small molecule inhibitors of Yes1 kinase: Counter Assay (AID 686950; active = well fitted curve in the direction sought with a large enough effect; an effect the other way counts as inactive or inconclusive)", "details": "series mostly up to 76.9 µM", "in_short": "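Luminescence read-out from ADP-Glo quantifies a fixed ADP amount (0.02 mM ADP with 0.08 mM ATP) after 60 min at room temperature; signal is normalized between DMSO wells with ATP/ADP and with 0.1 mM ATP alone.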"}, "[15]": {"test": "qHTS for compounds that reverse cellular toxicity of Amyloid beta (A-beta) peptide in yeast: LOPAC Validation Assay (AID 720559; active = well fitted curve in the direction sought with a large enough effect; an effect the other way counts as inactive or inconclusive)", "details": "yeast expressing A-beta; series mostly up to 46.1 µM", "in_short": "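Medium dispensed, compounds pinned, A-beta yeast suspension added; plates held at 30 C for 48 hr; absorbance measured at 600 nm to gauge growth; values scaled between DMSO and FeCl3/clioquinol (equimolar) controls.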"}, "[16]": {"test": "qHTS for Activators of Parkin Expression: LOPAC Validation Assay (NLuc Reporter) (AID 720572; active = well fitted curve in the direction sought with a large enough effect; an effect the other way counts as inactive or inconclusive)", "details": "Parkin promoter NanoLuc reporter cells, luminescence, percent of positive control, DMSO as zero; series mostly up to 46.1 µM", "in_short": "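Parkin promoter-driven FLuc/NLuc neuronal reporter cells; 24 h plating, 7-pt dose response, 24 h at 37 C/5% CO2; FLuc then NanoLuc reagent, 10 min each, luminescence; DMSO/positive control normalized.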"}, "[17]": {"target": "T1, Hexokinase-4 (Homo sapiens) + Glucokinase regulatory protein (Homo sapiens) (UniProt P35557+Q14397)", "T1 sequence (P35557 whole entry, looked up)": "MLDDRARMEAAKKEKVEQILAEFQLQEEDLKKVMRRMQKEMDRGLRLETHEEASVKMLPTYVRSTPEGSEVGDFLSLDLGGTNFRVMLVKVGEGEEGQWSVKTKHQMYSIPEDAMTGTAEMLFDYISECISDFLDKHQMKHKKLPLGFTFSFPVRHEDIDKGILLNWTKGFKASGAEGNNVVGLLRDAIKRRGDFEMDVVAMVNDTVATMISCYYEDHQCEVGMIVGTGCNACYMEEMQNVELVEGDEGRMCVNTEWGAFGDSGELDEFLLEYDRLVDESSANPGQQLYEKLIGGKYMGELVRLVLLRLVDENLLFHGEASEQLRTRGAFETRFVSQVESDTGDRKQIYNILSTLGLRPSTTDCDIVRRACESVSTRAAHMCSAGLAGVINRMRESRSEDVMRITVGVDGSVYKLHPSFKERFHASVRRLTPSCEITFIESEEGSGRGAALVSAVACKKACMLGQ", "T1 sequence (Q14397 whole entry, looked up)": "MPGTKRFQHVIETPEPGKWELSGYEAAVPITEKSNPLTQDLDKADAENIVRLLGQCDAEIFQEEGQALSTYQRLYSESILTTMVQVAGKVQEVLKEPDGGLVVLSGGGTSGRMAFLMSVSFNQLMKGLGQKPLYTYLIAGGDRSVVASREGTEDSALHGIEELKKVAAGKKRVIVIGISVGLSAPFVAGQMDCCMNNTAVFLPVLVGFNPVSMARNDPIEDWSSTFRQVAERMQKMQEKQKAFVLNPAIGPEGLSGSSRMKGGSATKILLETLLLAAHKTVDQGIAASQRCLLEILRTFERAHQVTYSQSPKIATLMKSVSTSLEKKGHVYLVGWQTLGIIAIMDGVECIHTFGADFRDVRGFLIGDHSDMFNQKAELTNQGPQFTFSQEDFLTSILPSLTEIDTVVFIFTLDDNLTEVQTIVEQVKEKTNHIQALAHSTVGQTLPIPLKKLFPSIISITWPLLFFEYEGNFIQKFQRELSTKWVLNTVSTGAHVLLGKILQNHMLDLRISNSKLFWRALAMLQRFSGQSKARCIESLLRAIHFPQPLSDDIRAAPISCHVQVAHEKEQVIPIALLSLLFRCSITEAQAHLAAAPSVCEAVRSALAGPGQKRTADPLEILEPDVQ", "test": "qHTS assay for inhibitors of recombinant human GCK-GKRP interaction: Diaphorase-coupled assay (AID 743205; active = well fitted curve in the direction sought with a large enough effect; an effect the other way counts as inactive or inconclusive)", "details": "G6PDH/diaphorase resorufin fluorescence; series mostly up to 57.5 µM", "in_short": "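25 mM Hepes pH 7.6, 5 mM glucose, 0.4 mM ATP, 4 U/ml G6PDH; 10 nM each GST-GCK/FLAG-GKRP. Kinetic fluorescence read, 1/min × 30 min. Normalized: DMSO ± enzyme = max/min.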"}, "[18]": {"target": "T1, Hexokinase-4 (Homo sapiens) + Glucokinase regulatory protein (Homo sapiens)", "test": "qHTS assay for inhibitors of recombinant human GCK-GKRP interaction: ADP-Glo assay (AID 743206; active = well fitted curve in the direction sought with a large enough effect; an effect the other way counts as inactive or inconclusive)", "details": "ADP-Glo luminescence, 60 min, 0% = vehicle-only wells with enzyme present; series mostly up to 76.9 µM", "in_short": "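GST-GCK and FLAG-GKRP (15 nM each in the dispensed mix, with 2 uM S6P) react with 0.4 mM ATP and 5 mM glucose (final) in Hepes pH 7.6 for 60 min at room temperature. ADP is measured by ADP-Glo luminescence.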"}, "[19]": {"target": "T1, Hexokinase-4 (Homo sapiens) + Glucokinase regulatory protein (Homo sapiens)", "test": "qHTS assay for inhibitors of recombinant human GCK-GKRP interaction: HTRF assay (AID 743207; active = well fitted curve in the direction sought with a large enough effect; an effect the other way counts as inactive or inconclusive)", "details": "recombinant GCK-GKRP HTRF binding, 60 min, with sorbitol-6-phosphate; series mostly up to 57.5 µM", "in_short": "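5 nM GST-GCK + 5 nM FLAG-GKRP + 2 uM S6P, pH 7.1 buffer (25 mM Hepes, 2 mM MgCl2, 25 mM KCl, 1 mM DTT, Tween/BSA); pin-transferred cpd; anti-FLAG XL665/anti-GST K; 60 min RT; HTRF.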"}}, "note": "Where “and” joins values, the source holds several entries; their conditions need not be identical. Equal values may be shown once. Results filed as inconclusive are left out. Calls of active or inactive are those of the source. Unless noted, the rule behind the calls is not given here.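 Throughout, for cell viability, % of control (lower = more cytotoxic): cells exposed to compounds for 48 h before reading.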"}
{"smiles": "CCc1nc(N)nc(N)c1-c1ccc(Cl)cc1", "values": [{"measurement": "max response", "setting": "[1]", "result": "-1.61% (inactive) and -1.39% (inactive)"}, {"measurement": "Potency", "setting": "[2]", "result": "inactive"}, {"measurement": "Potency", "setting": "[3]", "result": "11.2 µM (active)"}, {"measurement": "max response", "setting": "[4]", "result": "14.3% (inactive)"}, {"measurement": "Potency", "setting": "[5]", "result": "10 µM (active) and 12.6 µM (active)"}, {"measurement": "activity, percent of control", "setting": "[6]", "result": 90.3, "unit": "%"}, {"measurement": "remaining proliferation (% of control), lower = more inhibition", "setting": "[7]", "result": 3.84, "unit": "%"}, {"measurement": "parasite growth, % of DMSO control", "setting": "[8]", "result": 30.2, "unit": "%"}, {"measurement": "parasite growth remaining, % of DMSO control (lower = more inhibition)", "setting": "[9]", "result": 83.6, "unit": "%"}, {"measurement": "parasite growth, % of control (lower = inhibition)", "setting": "[10]", "result": 85.4, "unit": "%"}, {"measurement": "growth, % of control", "setting": "[11]", "result": 18.1, "unit": "%"}, {"measurement": "cell viability, % of control (lower = more cytotoxic)", "setting": "[12]", "result": 136, "unit": "%"}]}
{"smiles": "Cc1cccc(-c2[nH]ncc2-c2ccc3ncccc3n2)n1", "values": [{"measurement": "Potency", "setting": "[13]", "result": "2.92 µM (active) and 2.23 µM (active)"}, {"measurement": "outcome", "setting": "[14]", "result": "inactive"}, {"measurement": "max response", "setting": "[4]", "result": "-4.01% (inactive)"}, {"measurement": "activity, percent of control", "setting": "[6]", "result": "107% [at 57.5 µM]"}, {"measurement": "remaining proliferation (% of control), lower = more inhibition", "setting": "[7]", "result": "89.3% [at 57.5 µM]"}, {"measurement": "parasite growth, % of DMSO control", "setting": "[8]", "result": 74.7, "unit": "%"}, {"measurement": "parasite growth remaining, % of DMSO control (lower = more inhibition)", "setting": "[9]", "result": 94.4, "unit": "%"}, {"measurement": "parasite growth, % of control (lower = inhibition)", "setting": "[10]", "result": 81.1, "unit": "%"}, {"measurement": "growth, % of control", "setting": "[11]", "result": 52.8, "unit": "%"}, {"measurement": "cell viability, % of control (lower = more cytotoxic)", "setting": "[12]", "result": 759, "unit": "%"}]}
{"smiles": "O=C(NOCC1CC1)c1ccc(F)c(F)c1Nc1ccc(I)cc1Cl", "values": [{"measurement": "Potency", "setting": "[13]", "result": "inactive"}, {"measurement": "outcome", "setting": "[14]", "result": "inactive"}, {"measurement": "parasite growth, % of DMSO control", "setting": "[8]", "result": 24.6, "unit": "%"}, {"measurement": "parasite growth remaining, % of DMSO control (lower = more inhibition)", "setting": "[9]", "result": 91.6, "unit": "%"}, {"measurement": "parasite growth, % of control (lower = inhibition)", "setting": "[10]", "result": 56.1, "unit": "%"}, {"measurement": "growth, % of control", "setting": "[11]", "result": 63.7, "unit": "%"}, {"measurement": "cell viability, % of control (lower = more cytotoxic)", "setting": "[12]", "result": 6.36, "unit": "%"}]}
{"smiles": "O=Nc1c(-c2c(O)[nH]c3cc(Br)ccc23)[nH]c2ccccc12", "values": [{"measurement": "Potency", "setting": "[13]", "result": "154 nM (active)"}, {"measurement": "outcome", "setting": "[14]", "result": "inactive"}, {"measurement": "outcome", "setting": "[15]", "result": "inactive"}, {"measurement": "outcome", "setting": "[16]", "result": "inactive"}, {"measurement": "outcome", "setting": "[17]", "result": "inactive"}, {"measurement": "outcome", "setting": "[18]", "result": "inactive"}, {"measurement": "outcome", "setting": "[19]", "result": "inactive"}, {"measurement": "parasite growth, % of DMSO control", "setting": "[8]", "result": 2.9, "unit": "%"}, {"measurement": "parasite growth remaining, % of DMSO control (lower = more inhibition)", "setting": "[9]", "result": 6.11, "unit": "%"}, {"measurement": "parasite growth, % of control (lower = inhibition)", "setting": "[10]", "result": 3.69, "unit": "%"}, {"measurement": "growth, % of control", "setting": "[11]", "result": 1.37, "unit": "%"}, {"measurement": "cell viability, % of control (lower = more cytotoxic)", "setting": "[12]", "result": 1.04, "unit": "%"}]}
